Publication PMC13083723 (Patterns, 2026)
Out of some 5,400 compounds screened, about 190 (3.5%) showed an effect of 50% or more. Many of the other results were omitted from the sample, so strong results are more common in it than they were.

Each compound was assayed on Vero-E6 (assay: primary screen, phospholipidosis by LipidTOX staining; higher = more effect of the substance). Settings: 10 µM.
Procedure: To measure drug-induced PLD in Vero-E6 cells, we used the HCS LipidTOX Red Phospholipidosis Detection Reagent (Invitrogen, #H34351), which is non-toxic to cell growth and remains well retained after aldehyde fixation. In this setup, compounds (at 10 μM concentration) and controls (amiodarone: 10 μM concentration; DMSO: 0.1 v/v %) were added to clear-bottom, 384-well plates (PhenoPlate 384-well, black, optically clear flat bottom, tissue-culture treated, Revvity #6057302) using the Echo Liquid Handler (Labcyte).

Question: With `CN(CCc1ccc(Cl)c(Cl)c1)CCN1CCCC1` as the compound, how does the result_ITMP read?
Answer: 51.3%

Question: How did the result_ITMP turn out when `C[N@+]1(CC2CC2)CC[C@]23c4c5ccc(O)c4O[C@H]2C(=O)CC[C@@]3(O)[C@H]1C5` was run?
Answer: 0.23%

Question: `CCCOC(C(=O)OC1CCN(C)CC1)(c1ccccc1)c1ccccc1` was tested. Which result_ITMP did it give?
Answer: 63.8%

Question: With `CCN1C[C@]2(COC(=O)c3ccccc3N3C(=O)C[C@H](C)C3=O)CC[C@H](OC)[C@@]34[C@@H]5C[C@H]6[C@H](OC)[C@@H]5[C@](O)(C[C@@H]6OC)[C@@](O)([C@@H](OC)[C@H]23)[C@@H]14` as the compound, how does the result_ITMP read?
Answer: 0.37%

Question: With `COc1cc2c(cc1OC)[C@@]13CCN4CC5=CCO[C@H]6CC(=O)N2[C@H]1[C@H]6[C@H]5C[C@H]43` as the compound, how does the result_ITMP read?
Answer: 1.12%

Question: `COC(=O)C[C@](O)(CCC(C)(C)O)C(=O)O[C@@H]1C(OC)=C[C@]23CCCN2CCc2cc4c(cc2[C@H]13)OCO4` was tested. Which result_ITMP did it give?
Answer: -10.1%

Question: `C[C@H]1CCC/C=C/[C@@H]2C[C@H](O)C[C@H]2[C@H](O)/C=C/C(=O)O1` was tested. Which result_ITMP did it give?
Answer: -2.38%

Question: For `C=CC[C@]1(O)CC[C@H]2[C@@H]3CCC4=CCCC[C@@H]4[C@H]3CC[C@@]21C`, which result_ITMP is on record?
Answer: 0.46%

Question: `CC(=O)OC[C@]12CCC(C)=C[C@H]1O[C@@H]1[C@H](O)[C@@H](OC(C)=O)[C@@]2(C)[C@]12CO2` was tested. Which result_ITMP did it give?
Answer: -25.8%

Question: For `C#C[C@]1(O)CC[C@H]2[C@@H]3CCC4=CC(=O)CC[C@]4(C)[C@H]3CC[C@@]21C`, which result_ITMP is on record?
Answer: -7.32%

Question: `CN1C[C@H](CNC(=O)OCc2ccccc2)C[C@@H]2c3cccc4c3c(cn4C)C[C@H]21` was tested. Which result_ITMP did it give?
Answer: 61.8%

Question: With `C[C@@H]1CN([C@H]2CC[C@](C#N)(c3ccc(F)cc3)CC2)CC[C@]1(C(=O)O)c1ccccc1` as the compound, how does the result_ITMP read?
Answer: -9.01%

Question: How did the result_ITMP turn out when `CN1[C@@H]2CC[C@H]1C[C@@H](OC(=O)c1cc(Cl)cc(Cl)c1)C2` was run?
Answer: 9.65%

Question: For `Oc1ccc2c3c1O[C@H]1c4[nH]c5ccccc5c4C[C@@]4(O)[C@@H](C2)N(CC2CC2)CC[C@]314`, which result_ITMP is on record?
Answer: 37.4%

Question: How did the result_ITMP turn out when `Cc1onc(O)c1C[C@H](N)C(=O)O` [R4A_0004356_001 / SPE_K92493880] was run?
Answer: -0.72%
